Measured values published in the supplement of paper PMC10981050.
Values joined by “and” are separate entries in the source; they are usually repeats but may differ in a detail not shown here. Equal entries are not always repeated. Structures can show the parent of a compound that is named as a salt.

Columns and labels:
Test in all cases: cell viability relative to vehicle control; higher = less cytotoxic
Conditions in all cases: 10 µM
[1] = system: K562
Outline: (§1)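 CRISPR-edited SRSF2 P95 mutant and isogenic wild-type clones of four leukaemia lines were screened against Selleck bioactive, kinase and epigenetic probe libraries, with identity-inconsistent compounds removed. Compounds were acoustically dispensed into 384-well plates at a single 10 µM dose, with 2000 cells in 50 µL medium per well. After 48 h, supernatant was removed and CellTiter-Glo luminescence was read. Viability was expressed as percent of the on-plate DMSO vehicle control, analysed in Genedata Screener.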

[2] = system: MARIMO
Outline: as §1

[3] = system: MOLM14
Outline: as §1

[4] = system: OCI-AML2
Outline: as §1

SMILES	cell viability ([1]; SRSF2 genotype: SRSF2 P95H/wt)	cell viability ([1]; SRSF2 genotype: SRSF2 wt/wt) [%]	cell viability ([2]; SRSF2 genotype: SRSF2 P95H/wt) [%]	cell viability ([2]; SRSF2 genotype: SRSF2 wt/wt) [%]	cell viability ([3]; SRSF2 genotype: SRSF2 P95H/wt) [%]	cell viability ([3]; SRSF2 genotype: SRSF2 wt/wt) [%]	cell viability ([4]; SRSF2 genotype: P95H/wt) [%]	cell viability ([4]; SRSF2 genotype: wt/wt) [%]
O=C(O)c1cc(O)cc(Cl)c1 [3-chloro-5-hydroxybenzoic Acid]	104% and 101%	103	96.3	95.1	105	107	96.9	109
COC(=O)c1ccccc1O [Methyl salicylate]	101% and 96.7%	94.8	99.2	104	96.3	104	94.3	102
CC#C[C@]1(O)CC[C@H]2[C@@H]3CCC4=CC(=O)CCC4=C3[C@@H](c3ccc(N(C)C)cc3)C[C@@]21C [Mifepristone (Mifeprex)]	84.3% and 91.5%	86.8	86.7	90.7	79.7	89.6	104	92.6
CC/C(=C(\c1ccccc1)c1ccc(OCCN(C)C)cc1)c1ccccc1 [Tamoxifen Citrate (Nolvadex)]	82.2% and 76.4%	93	80	74.3	74.5	81.8	69.7	74.5
COc1ccc(S(=O)(=O)Nc2nc(-c3cccc([N+](=O)[O-])c3)cs2)cc1OC	104% and 99%	92.7	97.4	112	93.3	100	95.4	108
CC(OC(=O)OC1CCCCC1)OC(=O)C1=C(CSc2nnnn2CCN(C)C)CS[C@@H]2[C@H](NC(=O)Cc3csc(N)n3)C(=O)N12 (stereo partly specified) [Cefotiam Hexetil Hydrochloride]	105% and 98.2%	93.7	87.5	94.9	89.9	94.3	90	93.8
C=CC(=O)N1CCC(Oc2cc3c(Nc4ccc(Cl)c(Cl)c4F)ncnc3cc2OC)CC1 [Poziotinib (HM781-36B)]	56% and 63.7%	65.6	71.9	72.6	53.4	58	73.7	66.7
Cc1ncc([N+](=O)[O-])n1C [Dimetridazole]	106% and 99.5%	105	109	106	99.1	103	105	109
CN(C)c1ccc2nc3c(C(=O)O)cc(=O)c(O)c-3oc2c1 [Gallocyanine]	84.7% and 76.8%	77.7	82.6	87.4	85.3	86.2	84	78.8
CC(=O)OCC1=C[C@@H]2OC(=O)C3=CO[C@@H](O[C@@H]4O[C@H](CO)[C@@H](O)[C@H](O)[C@H]4O)[C@H]1[C@@H]32 [Asperulosid]	83.4% and 85.5%	85.5	85.2	94.3	85	88	88.5	113
C[C@@H]1CCCC2=CC(=O)[C@@H]3[C@@H](C3(C)C)[C@]21C [Aristolone]	107% and 96.8%	101	95.8	103	112	99	98.3	109
CCCCCCNC(=O)Nc1ccc(S(=O)(=O)Nc2ccc(CCNC[C@H](O)COc3ccc(O)cc3)cc2)cc1	72.8% and 83.3%	82.8	89.2	91.4	75.5	75.4	74.2	71
O=C(O)c1ccccc1-c1c2cc(Br)c(=O)c(Br)c-2oc2c(Br)c(O)c(Br)cc12 [Eosin Y Disodium]	97.2% and 95.8%	90.1	96	92.8	85.3	93.6	91.7	93.4
COc1cc(O)c2c(=O)cc(-c3ccc(O)c(O)c3)oc2c1 [Hydroxygenkwanin]	85.2% and 89.8%	88.9	45.7	69.4	57.5	58.8	58.3	56.4
C/C(=N\NC(=O)c1cccc(S(=O)(=O)N2CCOCC2)c1)c1cc(Cl)ccc1O	57.4% and 51.4%	37	20.1	24.4	6.59	1.96	10.8	11.4
COc1cc2nc(N3CCCC3)nc(NCCCCCN3CCCC3)c2cc1OC	2.75% and 3.32%	4.26	9.85	3.33	0.26	0.27	0.31	0.37
CC1CCc2c(N3CCC(O)CC3)c(F)cc3c(=O)c(C(=O)O)cn1c23 (stereo unspecified) [Nadifloxacin]	94% and 98.4%	92.4	102	105	107	108	114	94
